From PubChem
Shiga toxin inh = A qHTS for Small Molecule Inhibitors of Shiga Toxin; Vero cells, Shiga toxin protein synthesis inhibition reporter; inhibition, % at 38.7 µM; 9.2% of 290,000 active; AID 2315, 2010; in the data active = inhibition mostly above about 28%, no sharp cut-off; inactive = mostly below about 43%; note: 0% is about no effect
CHX counter = Cycloheximide Counterscreen for Small Molecule Inhibitors of Shiga Toxin. cell reporter, cycloheximide protein synthesis inhibition counterscreen. max response, %. 12% of 300,000 active; in the data active = max response mostly above about 13%, no sharp cut-off; inactive = mostly below about 14%; note: read at 38.3 µM for the half of the compounds with a filed dose; 0% is about no effect
Pf growth 96h = Primary qHTS for delayed death inhibitors of the malarial parasite plastid, 96 hour incubation; P. falciparum luciferase reporter growth, 96 h; 6.9% of 320,000 active; Potency, µM (series often up to 28.7 µM), for inactives: top-dose activity change, negative = inhibition, usual class: inhibitors; AID 504834, 2011; note: potency is the fitted concentration of half-maximal effect; % is set by controls: 0 for no effect and ±100 for the full control effect
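Parasite growth measured via integrated firefly luciferase reporter in P. falciparum. Infected erythrocytes at 2% hematocrit, 0.05% parasitemia final were treated 96 hours at 37 C under 5% CO2, and luminescence was read.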
Pf growth 48h = Primary qHTS for delayed death inhibitors of the malarial parasite plastid, 48 hour incubation. P. falciparum luciferase growth in erythrocytes, 48 h. Potency, µM (highest dose often 28.7 µM), without a hit: at the highest dose activity change, negative = inhibition, hits mostly inhibitors. 5.9% of 310,000 active; note: potency is the fitted concentration of half-maximal effect; % is set by controls: 0 for no effect and ±100 for the full control effect
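Cell-based growth assay: transgenic P. falciparum expressing firefly luciferase, cultured in red cells within RPMI 1640 containing 0.5% w/v Albumax, 24 mM bicarbonate and gentamycin. A drop in luciferase activity indicates inhibition.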
Numbers without * were called inactive; i = inactive; ? = inconclusive; . = no result shown; [ ] = another dose, or the depositor's remark. Only some compounds are listed: those with a hit (about 21% of all), similar ones and a draw of the others. Unless noted, calls come from the whole dose curve; as a rule, active = well fitted inhibition curve with a large enough effect; inconclusive = small, poorly fitted or top-dose-only effect, or another doubt; inactive = no such curve, though single readings can be large or run the other way.

SMILES	Shiga toxin inh	CHX counter	Pf growth 96h	Pf growth 48h
COc1ccc(C(=O)C2CCCN(Cc3cn(C)nc3-c3ccccc3)C2)cc1F (stereo not given)	-6.2	-3.1	9.28µM*	?
Cc1ccc(C(=O)OCC(=O)NCc2ccc(F)cc2)o1	.	.	-3.9%	9.9%
COc1ccc(-c2cc(C(=O)O)no2)cc1	1.2	4.0	-16.9%	16.3%
C/C(=N\NC(=O)COc1ccc(C(C)(C)C)cc1)c1cc2ccccc2o1	37.6*	24.3*	0.0%	189.2%
O=C(c1cccs1)N1CCN(c2cc(Cl)ccc2Cl)CC1	-1.8	0.8	?	-10.2%
COc1ccc(OC(C)C(=O)N2CCN(c3ccccn3)CC2)cc1 (stereo not given)	24.9	-3.3	.	3.3%
Cc1nn(-c2ccc(C(=O)N3CCN(S(=O)(=O)c4ccccc4C(F)(F)F)CC3)cc2)c(C)c1Cl	.	.	?	13.1µM*
CCN(CC)C(=O)CSc1nc2c(sc(=S)n2-c2ccccc2)c(=O)n1-c1ccc(OC)cc1OC	-4.7	-5.3	?	6.57µM*
CCN(CC)c1ccc(NC(=O)c2cccnc2)cc1	60.8*	38.5*	39.9%	34.7%
CCOc1cccc2sc(NN)nc12	-13.2	0.9	?	?
COc1c(O)cc2c(c1O)C(=O)CC(c1ccccc1)O2 (stereo not given)	71.0*	44.3*	?	65.3%
CCOC(=O)c1oc2ccc(S(=O)(=O)N3CCC(C)CC3)cc2c1C	-10.1	-0.4	?	?
COC(=O)CSc1ncnc2scc(-c3ccccc3)c12	-9.1	-1.8	4.5%	31.3%
O=C(/C(C=Nc1cccc(C(F)(F)F)c1)=C(/O)c1ccco1)C(F)(F)F	126.5*	92.9*	19.9%	53.2%
C=C1C(=O)[C@@]23[C@H](O)C[C@@H]4C(C)(C)CC[C@H](O)[C@@]4(C)[C@@H]2CC[C@@H]1[C@H]3O	-15.3	-6.6	?	14.7µM*
COc1ccc(NC(=O)CSc2n[nH]c(-c3ccccc3)n2)cc1S(N)(=O)=O	.	.	-9.4%	33.2%
O=C(CC1CCCCC1)NCCS(=O)(=O)N1CCN(c2ccccc2)CC1	.	.	-0.7%	1.6%
O=C(CSc1nnc(COc2ccccc2)o1)N1CCOCC1	5.0	-1.1	10.9%	?
COC1=C(Nc2ccccc2OC)C(=O)c2ccccc2C1=O	19.9	11.7	2.33µM*	2.33µM*
CC(C)(C)OC(=O)NCc1ccc(CNC(=O)c2[nH]cnc2C(=O)N[C@@H](Cc2ccccc2)C(=O)OCc2ccccc2)cc1	-0.6	-1.8	3.29µM*	?
c1ccc(CSc2nnc(-c3c[nH]c4ccccc34)o2)cc1	169.1*	48.2*	12.8%	41.7%
Cc1ccc(S(=O)(=O)/N=C(/NC(=S)Nc2cccc(C)c2)c2ccccc2)cc1	76.9*	53.8*	59.0%	.
O=C(Nc1ccc(Cl)c([N+](=O)[O-])c1)c1ccc2c(c1)OCCO2	61.9*	33.2*	16.6%	i
Cc1ccccc1OCc1nc(-c2ccc(NC(=O)c3ccc4c(c3)OCO4)cc2)no1	20.2	14.9	-7.4%	?
CC(C)C[C@@H](C)C(=O)N(Cc1ccccc1)c1ccccc1	.	.	?	-5.6%
SMILES	Shiga toxin inh	CHX counter	Pf growth 96h	Pf growth 48h
Cc1ccc(S(N)(=O)=O)cc1NC(=O)C(c1ccccc1)c1ccccc1	-4.8	-1.4	?	-3.3%
CC(C)CC(=O)Nc1ccc(C(=O)COC(=O)C2CC(=O)N(Cc3ccccc3)C2)cc1 (stereo not given)	.	.	-25.8%	12.5%
Cc1nnc(NC(=O)CSc2ncnc3scc(-c4ccccc4)c23)s1	-13.4	-2.0	?	1.6%
O=C1[C@@H]2Cc3c([nH]c4ccccc34)[C@@H](c3ccccc3)N2C(=O)[C@@H]2Cc3c([nH]c4ccccc34)[C@@H](c3ccccc3)N12	-17.5	-6.2	2.62µM*	?
CC1CC(C)CN(C(=O)CCNS(=O)(=O)c2ccc3c(c2)CCC(=O)N3)C1 (stereo not given)	-12.3	-3.4	?	5.9%
CCOc1cc(/C=C2\C(=O)N(CCc3ccc(OC)c(OC)c3)C(C)=C2C(=O)OC)ccc1O	-2.7	2.4	?	11.7µM*
CCOc1ccc2nc(N(CCN(C)C)C(=O)c3ccc4c(c3)CCCC4)sc2c1	-3.1	14.3	?	-21.9%
O=S(=O)(NC1CCN(S(=O)(=O)c2ccc3c(c2)OCCO3)C1)c1c(F)cccc1F (stereo not given)	16.6	1.7	1.5%	38.0%
O=C(Cc1ccccc1)NC(C(=O)O)C(O)c1ccc([N+](=O)[O-])cc1 (stereo not given)	-1.0	0.8	10.4µM*	23.2%
CC(=O)Nc1ccc(C(=O)OCC(=O)NCc2ccccc2)cc1	2.3	5.5	-8.7%[5.75 µM]	-11.7%
O=C(N/N=C/C1C(c2ccccc2)C1(Cl)Cl)c1cccc(Br)c1 (stereo not given)	68.3	23.4*	7.4%	56.9%
COc1ccc(-c2cc(-c3ccccc3)n[nH]2)c(O)c1	82.3*	31.6*	22.7%	-21.9%
CCOc1ccc(N(Cc2cc3cc(OC)ccc3[nH]c2=O)S(C)(=O)=O)cc1	-10.7	4.7	1.2%	-2.0%
NS(=O)(=O)c1ccc(CCNC(=O)CCNS(=O)(=O)c2ccccc2C(F)(F)F)cc1	.	.	-12.4%	?
CN/N=C(\Cc1nc2ccccc2[nH]1)c1ccc([N+](=O)[O-])cc1	57.4*	32.4*	?	?
CC(=O)N(C1=C(Cl)C(=O)c2ccccc2C1=O)C1CCCCC1	-5.9	0.3	?	?
COc1ccccc1-c1ccc2nnc(SC)n2n1	-1.7	-2.9	2.0%	1.1%
O=[N+]([O-])c1cccc(-c2csc(Nc3ccccc3)n2)c1	90.6*	68.1*	?	18.7%
Cc1ccc2c(c1)N(CC(=O)NCc1cccs1)C(=O)C(C)O2 (stereo not given)	12.1	-2.6	17.5%	3.8%
COc1ccc(NC(=O)/C=C/c2ccc(Br)o2)cn1	85.9*	20.0*	9.3%	63.1%
CC(C)c1ccc(C2(C)NC(=O)N(CC(=O)N3CCN(C(=O)c4cccs4)CC3)C2=O)cc1 (stereo not given)	.	.	?	-27.8%
C/C(Cn1cnc([N+](=O)[O-])n1)=N\NC(=O)c1cccnc1	24.8	13.6*	43.5%	-11.2%
CCOC(=O)c1ccc(NC2c3ccccc3C(=O)N2c2cccnc2)cc1 (stereo not given)	-2.4	-4.4	?	2.7%
Cc1cc(O)c2ccccc2c1O	.	.	8.49µM*	-29.5%
O=C(Cn1nc(Cl)nc1Cl)c1ccccc1	-1.8	-3.7	-3.4%	-3.7%
CCCCn1c(N)c(N(CCOC)C(=O)c2c(-c3ccccc3)noc2C)c(=O)[nH]c1=O	.	.	?	-0.5%
N#C/C(=C\c1ccc(OCc2ccc(C(=O)O)cc2)cc1)C(=O)N1CCOCC1	179.1*	98.5*	214.7%	211.9%
CCOc1cc(CNCCSc2nnnn2C)cc(Br)c1OCc1ccc(F)cc1	-12.2	-4.2	10.4µM*	?
COc1ccc(CCNC(=O)C2CCCN(S(=O)(=O)c3ccc(F)cc3)C2)cc1OC (stereo not given)	22.0	-0.9	?	?
